Survival data for 56 compounds are collected here from PubChem BioAssay AID463173 (ICCB-Longwood Screening Facility, Harvard Medical School, 2010).

Out of some 52,000 compounds screened, about 4,300 (8.3%) were called active. Shown is part of a subset that was picked to be rich in actives. A number with no mark means an inactive call. Rule as the data show it: active = survival mostly below about 52% (no sharp cut-off); inactive = mostly above about 56%.

The subject of the assay is DeltatarO mutant. Kind of assay: growth inhibition of S. aureus wild type versus tarO mutant, primary screen, teichoic acid synthesis inhibitors, RN4220, OD600 (AID 463173). The conditions noted are these: OD600, 18 h, stronger effect = lower value, screened at 18.75 µg/mL (by protocol).
`COc1ccc(-n2c(=O)c3c4c(sc3n3c(SCCC(C)C)nnc23)COC(C(C)C)C4)cc1` (stereo unspecified): the survival was 59%. Consider `CCOc1ccc(Nc2oc(/C=C/c3cc(OC)c(OC)c(OC)c3)nc2C#N)cc1`, for which the survival is 58%. As for `Cn1nnnc1SCCCNCc1ccc(-c2ccc(Br)cc2)o1`, the survival was 32% (active). As to `O=C(Nc1ccc(F)c(F)c1)c1nc2ncccn2n1`, the survival was 82%.

Turning to `CCc1ccc(CN(Cc2ccco2)C(=O)COc2ccc(Cl)cc2C)cc1`, the survival was 55%.

For `O=C(Nc1cccc(C(F)(F)F)c1)Nc1nnc(N2CCCCC2)s1`, the survival is 82%.

`Cc1ccc2nc(Cl)c3cc(C(=O)NC4CCCCCC4)sc3c2c1`: the survival is 102%. As for `COC(=O)CC1Oc2ccc(Cl)cc2-n2cc(-c3ccccc3)nc21` (stereo unspecified), the survival was 63%. On to `Cc1nc(C)c(-c2csc(NCc3ccccc3)n2)s1`, for which the survival is 65% (active). `Cc1cc(N2CCN(c3cccc(C)c3C)CC2)n2cnnc2n1`: the survival is 99%. `CCc1ccc2nc(N3CCCCC3)c(C#N)cc2c1`: the survival was 88%. Take `CCCSCCCNC(=O)c1ccc2c(c1)sc1nc(-c3ccc(OCC)cc3)cn12`: the survival was 55%.

`Cc1ccc(NC(=O)CCn2c(=O)c3cccn3c3ccccc32)cc1C`: the survival was 46% (active). `CCOc1ccc2nc(N3CCCC(C(=O)NCCc4ccc(C)cc4)C3)sc2c1` (stereo unspecified): the survival is 64%. `COc1ccc(NC(=O)c2oc3ccccc3c2NC(=O)Cc2coc3cc(C)ccc23)cc1`: the survival is 70%. Regarding `COc1ccc(CNC(=O)Cn2c(=O)c3cccn3c3ccccc32)cc1`, the survival was 47%. As to `O=C(Nc1ccccc1C(F)(F)F)c1ccc2oc(=O)c(S(=O)(=O)c3ccc(F)cc3)cc2c1`, the survival is 89%. With `COc1ccccc1C(=O)N(Cc1ccco1)Cc1ccccc1F`, the survival was 60%.

As for `COc1ccc(CCNC(=O)c2ccc3nc(CCc4ccccc4)oc3c2)cc1OC`, the survival is 37% (active). As for `CCn1ccc2c(OCC(=O)Nc3ccccc3C(F)(F)F)cccc2c1=O`, the survival was 85%. Under `CCCn1cc(S(=O)(=O)c2cc(C)ccc2C)c(=O)c2cc(F)c(N3CCN(CC)CC3)cc21` stands 80%.

On to `NC(=O)C1CCN(C(=O)c2cc(-c3ccccc3)on2)CC1`, for which the survival is 98%. On to `CC(C)NC(=O)c1ccc(NC(=O)N2CCCCc3ccccc32)cc1`, for which the survival is 70%. As for `O=C(Nc1c(C(=O)N2CCN(c3ccc(F)cc3)CC2)oc2ccccc12)c1c(F)cccc1F`, the survival is 95%. On to `CCc1ccc(OCCCSc2nc(-c3ccc(C(C)(C)C)cc3)nc3cc(=O)[nH]n23)cc1`, for which the survival was 80%. `CCOc1ccc(CCNC(=O)CN2C(=O)c3cccnc3Oc3ccc(C)cc32)cc1OCC`: the survival was 67%. Under `CCN(c1cccc(C)c1)c1ncnc2c1cnn2-c1cccc(Cl)c1` stands 70%; under `CC(C)CCNC(=O)Nc1ccc2c(c1)N(C)C(=O)c1ccccc1S2`, 89%. On to `COc1ccccc1N1CCN(S(=O)(=O)c2c(C)sc3ncn(CC(=O)N(C)c4ccc(Cl)cc4)c(=O)c23)CC1`, for which the survival is 65%. Turning to `Cc1ccc(-c2onc(C)c2C)cc1S(=O)(=O)NCc1cccs1`, the survival was 91%. As for `CCN(CCCNC(=O)c1cc2c(=O)n(CC)c3ccccc3c2s1)c1cccc(C)c1`, the survival was 42% (active). On to `COc1ccc(N2CCN(c3ncnc4c3nc3n4CCCCC3)CC2)cc1`, for which the survival is 100%. For `COc1ccc(S(=O)(=O)N(C)CC(=O)NCc2ccc3c(c2)OCO3)cc1` the value was 89%. For `N#Cc1cn(CC(=O)NCc2ccccc2)c2ccccc12` the value was 87%; for `COc1cccc(CNC(=O)CCn2nc(C)c3c(C)n(-c4ccccc4)nc3c2=O)c1`, 83%; for `CC1=C(c2ccc(C(C)C)cc2)S(=O)(=O)N=C1N1CCN(c2ccc(F)cc2)CC1`, 74%. `COc1ccc(Nc2oc(-c3ccc(COc4cccc(C)c4)o3)nc2C#N)cc1`: the survival is 109%. Turning to `COc1ccc(NC(=O)c2ccco2)cc1NC(=O)COc1ccccc1`, the survival is 45% (active). As for `CCc1nc(-c2cc(S(=O)(=O)N3CCN(c4ccccc4)CC3)ccc2OC)no1`, the survival was 51%. Regarding `Cc1ccc(OCC(=O)Nc2nnc(SCc3cc(=O)n4cc(C)ccc4n3)s2)cc1`, the survival is 6% (active). Take `CCCn1c2ccccc2c2cnn(CC(=O)NCCCOC(C)C)c(=O)c21`: the survival was -5% (active). Consider `O=C(CNS(=O)(=O)c1ccc(Br)s1)N1CCN(c2ccc(F)cc2)CC1`, for which the survival was 27% (active). For `Cc1sc2c(c1C)c(=O)n(CCc1ccccc1)c(=O)n2Cc1ccccc1Cl` the value was 103%; for `COc1cc(NC(=O)CCc2c(C)nc3nc(-c4cc(OC)cc(OC)c4)nn3c2C)cc(OC)c1`, 83%. In the case of `COc1ccc(OCCn2nnc3sc4c(c3c2=O)CCCC4)cc1`, the survival is 83%. In the case of `CCCC(c1nnnn1Cc1ccccc1)N1CCN(c2ccccc2)CC1` (stereo unspecified), the survival is 42% (active). Regarding `CC1(C)Oc2ccc(C(=O)N/N=C/c3cccs3)cc2NC1=O`, the survival is 58%. For the compound `CCOc1ccc(CN2C(=O)C(=O)c3cccc(C)c32)cc1OC`, the survival was 118%. For `COc1cccc(-n2c(C)nc3cc(C(=O)O)ccc32)c1` the value was 177%.

As to `Cc1cc(C)c(S(=O)(=O)Nc2ccc3oc4c(c3c2)CCCC4)cc1C`, the survival was 55%. Consider `COc1ccc(N2CCN(C(=O)C3CCN(S(=O)(=O)c4cn(C)cn4)CC3)CC2)cc1`, for which the survival was 69%. Turning to `COCCCNC(=O)CSc1nc2cc3c(cc2c(=O)n1CCCC(=O)NCc1ccc2c(c1)OCO2)OCO3`, the survival is 84%. For the compound `CCOC(=O)c1ccc(NC(=O)c2c(NCc3ccc(OC)c(OC)c3OC)sc3c2CCC(C)C3)cc1` (stereo unspecified), the survival is 123%. Consider `O=C(CSc1nnnn1C1CCCC1)NCc1cccs1`, for which the survival is 103%. For `Cc1ccc(NC(=O)CC(C)S(=O)(=O)c2ccc3c(c2)NC(=O)CO3)cc1C` (stereo unspecified) the value was 85%. As for `CCCCOC(=O)c1ccc(OC(=O)c2sc3ncn(Cc4ccccc4Cl)c(=O)c3c2C)cc1`, the survival was 90%.
